Measurements taken from PubChem BioAssay AID1347426 (Functional Genomics Laboratory (NCATS/FGL), 2020).
Screen size: about 31,000 sequences; about 1,400 (4.5%) were called active. This is one part of a sample in which actives are shown more often than they occur.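 Rule for the calls: active = median seed-adjusted z-score above 1 or below -1; inactive = the rest.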

test: Novel Modifiers of Survival Motor Neuron (SMN) Protein: Gene Identification via Genome-wide siRNA Screen; conditions: HEK293T SMN2-luciferase reporter, siRNA knockdown, 72 h; actives lie on both sides;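 note: luminescence tracks full-length SMN protein made from the SMN2 reporter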
In short: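 Genome-wide siRNA screen (10418 genes, 3 siRNAs each, 1 pmol per well) by reverse transfection in HEK293T cells stably carrying an SMN2-luciferase reporter; luminescence after 72 hours, normalized to negative-control siRNA, log10-transformed, MAD-scored.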

Row | Sequence | median seed-adjusted z-score
1 | CAACUUUGAGGUAAAGUCATT against PRPF19 | -0.485 (inactive)
2 | GCAGCAUAAUGAAACGUGATT against ARPM1 | -0.0251 (inactive)
3 | GCAGAAUUACAAGACAAGATT against VWA5A | 0 (inactive)
4 | CCACAUCAACAGUGCCUUUTT against ACOT11 | 0.636 (inactive)
5 | AAACAGACAGAGAUAAGUATT against UBE2D3 | 1.62 (active)
6 | CGACAUCUCACUCAUGAAATT against SF3A3 | -2.1 (active)
7 | CUAUGAUCUCAACCAAAUATT against CD248 | -0.0191 (inactive)
8 | CGUCGAAUGUUUAAAGUCUTT against ITFG1 | -0.417 (inactive)
9 | ACUUGAAUCUUAGCAUUCATT against RAD9A | -0.0564 (inactive)
10 | GGAUCGUAAAAAUAGCAAATT against DGKA | -1.36 (active)
11 | AUGUGCACCUGACUACUCATT against KRT35 | -0.1 (inactive)
12 | ACAUCGUUGUGGUCAAGGUTT against ADAMTS15 | 0.765 (inactive)
13 | GCAUCUGUGAGGAUAUUGATT against FBN3 | 0.264 (inactive)
14 | CCAUUUGACUUUAUGGAGATT against RRM2 | -3.84 (active)
15 | UGCGUUUUCUGAUAACUCATT against PTP4A2 | -1.45 (active)
16 | GCACGAUAUAUAUAGCUAUTT against RIPK2 | 0.176 (inactive)
17 | GCAAUUACAUUGUACGCUUTT against ETFDH | 0.154 (inactive)
18 | GCUCAUCCCUGUGCAUGGUTT against LY6G5B | -1.29 (active)
19 | CCUGUGCUGUUAUGAAGCUTT against APC2 | 0.00354 (inactive)
20 | CAUUGAACGCAGUCCCUUUTT against FLNC | 0.00217 (inactive)
21 | GGGACGGAAUAAAUGCUCUTT against NDUFA13 | -0.138 (inactive)
22 | GGCUAUUAUUGACAUGGUUTT against PDE8B | 0.217 (inactive)
23 | CGGAGAAGAUGUUCGCCGATT against SIL1 | 0.0292 (inactive)

Row | Sequence | median seed-adjusted z-score
24 | GCUGGAAAAGGUUAACGAATT against PKNOX1 | 0.68 (inactive)
25 | GUUUACCUCUGGAUACACUTT against SNRPD1 | -2.97 (active)
26 | CGAAAGUCCUCACCAACAATT against TSHZ1 | 0.526 (inactive)
27 | CACCAACUAAUGUUACAAUTT against IFNGR1 | -0.279 (inactive)
28 | GAACUUUUGGGACCAAAUATT against NME5 | 0.393 (inactive)
29 | GCUUCUUCGAGAAACAGAATT against RBMY1F | 0.2 (inactive)
30 | CCGCGAUCAUAGACCUAGATT against FOXO4 | -0.0576 (inactive)
31 | AGCUACCGAUGGAAGAGGATT against CLK3 | -1.11 (active)
32 | CAAGUAUAUUGAACGAGGATT against SLITRK4 | -0.015 (inactive)
33 | GGGUGUCUGCGAUUAUCUUTT against WDFY1 | 0.979 (inactive)
34 | GCCUCAGUUUGAAAUUGUUTT against TBRG1 | -1.47 (active)
35 | CCUCACACUUGAUUCAGUUTT against RPP38 | 0.07 (inactive)
36 | AGAUAUAUAAAUCAACGAATT against LSM3 | -1.36 (active)
37 | GCACAGAUGAAGCCCGCUUTT against ARL11 | 1 (active)
38 | GUAUCUGCGAGGACGAAAATT against RNF113B | -0.228 (inactive)
39 | GGAGAUGCACAACAUCUUATT against PIP4K2B | 0.17 (inactive)
40 | GGCCCUUGGCCUUACUAUGTT against ACSM2B | -0.0401 (inactive)
41 | GCUUUAUGUGGGCUCAUUATT against RBM39 | -1.82 (active)
42 | CGUCCUAAUCUCAAUCUUATT against CD200 | -0.0135 (inactive)
43 | CAUCAACGAAGGAAAUAUATT against CD27 | 0.5 (inactive)
44 | GGGUCAAGAUCGAGGAUAATT against MYOM3 | -0.012 (inactive)
45 | CGAUUGCCCAUCAUCCUGATT against HAO2 | 0.039 (inactive)
46 | GUUCCAUCUUGAUCGAGUATT against RASSF9 | 0.314 (inactive)

Row | Sequence | median seed-adjusted z-score
47 | CCUGGAUACCCUAAGCAAATT against PSMD2 | -1.44 (active)
48 | CUUUCUAGCAGUCACCAUATT against CIR | -0.197 (inactive)
49 | CACUAUGGAGAAACAAUAUTT against ZNF181 | -0.154 (inactive)
50 | GCAUUUCCCAAGACGUGGATT against ZFYVE28 | 0.0678 (inactive)
51 | GACUGGGUCUGGUAAAACATT against DHX15 | 1.36 (active)
52 | CGGGAUAAUUUUGACAAGATT against NXF2 | -0.0513 (inactive)
53 | GGCUAACUACUGAGCUGAATT against C1RL | -0.148 (inactive)
54 | ACAUGGACAAUGCCGCAGATT against HSPBP1 | 0.368 (inactive)
55 | CUUUGUCUAUGUCACCAUUTT against IMP5 | 0.559 (inactive)
56 | UCAAUGCCUCCUUAAUUUUTT against ZNF321 | -0.642 (inactive)
57 | GCACCUGAAUGACACGCAATT against HOXD1 | 0.144 (inactive)
58 | GAGAAGAUCUGGAACUCAUTT against CRAT | -1.42 (active)
59 | GGACCGAAGUCAAUGGUUUTT against SMC2 | -0.052 (inactive)
60 | GUUCAUCCCUUAUUCGACATT against ZNF215 | 0.485 (inactive)
61 | AACCUAUGCGUAUCCAGUATT against SNRPA | -2.09 (active)
62 | GGAUCGGGUGUAUCAACAATT against SRP54 | 0.203 (inactive)
63 | GGGCUUAGGUGUGAUCAUUTT against USH2A | 0.0673 (inactive)
64 | CUCUUUCAAGUAUGAGACATT against INHA | 0.231 (inactive)
65 | GCCUUGAACCUAGGACCAATT against PRAF2 | -0.326 (inactive)
66 | GGAUGAACCCAAUCCCAAUTT against UBE2A | 0.306 (inactive)
67 | GACCUGAAUUGUAUCAUCATT against MAPK3 | -0.573 (inactive)
68 | GAACUUGACCAGUUAGACUTT against GTF3C3 | 0.21 (inactive)
69 | ACUGACAUUUUUCAACUCATT against ALDH1L1 | 0.0289 (inactive)
